Assay results: PubChem BioAssay
Activity calls are given as the source filed them.

Experiments:
[1] = system: Wnt5a (protein binding on small-molecule microarray); test: small molecules binding Wnt5a protein – biophysical, small-molecule microarray, 635/667 nm fluorescence, primary screen (AID 1142); conditions: 635 nm fluorescence, higher = more signal;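 further: fluorescence read at 667 nm with signal to noise per printed feature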
[2] = ATP-based viability of Huh7 replicon cells – cell-based, CellTiter-Glo luminescence, basal, 48 h, cytotoxicity control for HCV replication inhibitor project, primary screen (AID 1143); conditions: higher = more signal, called active from +8 up or from −8 down;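 further: Huh7 hepatoma cells carrying a hepatitis C replication reporter with no stimulus; test concentration not given here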
[3] = basal CRE-LacZ reporter activity in PC12 – cell-based, unstimulated, primary screen (AID 1145); conditions: no forskolin, luminescence, 4.5 h, higher = more signal, called active from +8 up or from −8 down
[4] = forskolin-driven CRE-LacZ activity in PC12 – cell-based, CRE-LacZ reporter, forskolin-stimulated, primary screen (AID 1146); conditions: luminescence, 4.5 h, higher = more signal, called active from +8 up or from −8 down;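 further: PC12 cells with 6xCRE LacZ reporter stimulated by forskolin 10 µM; beta-galactosidase reporter signal reflecting CREB driven transcription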
[5] = biological target: Streptavidin (Streptomyces avidinii) (UniProt P22629); test: compounds binding control protein streptavidin – biophysical, small-molecule microarray, 635/667 nm fluorescence, artefact control for SMM compound annotation, primary screen (AID 1147); conditions: higher = more signal;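 further: signal reflects streptavidin binding to arrayed compounds as a control protein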
Streptavidin (Streptomyces avidinii), sequence (P22629 whole entry, looked up): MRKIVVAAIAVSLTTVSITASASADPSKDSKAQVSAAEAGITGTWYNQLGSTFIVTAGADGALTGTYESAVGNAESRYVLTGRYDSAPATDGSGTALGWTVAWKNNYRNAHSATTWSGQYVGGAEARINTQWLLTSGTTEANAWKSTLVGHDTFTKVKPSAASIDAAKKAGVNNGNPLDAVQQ

[6] = probe aInhba binding on compound microarray – biochemical, small-molecule microarray, 635/667 nm fluorescence, primary screen (AID 1148); conditions: higher = more signal;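 further: score merges 667nm spot fluorescence with signal-to-noise for antibody binding to printed compounds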
[7] = biological target: Torsin-1A (Homo sapiens) (UniProt O14656); test: TOR1A wild-type binding on microarray – cell lysate, small-molecule microarray, lysate, 635/667 nm, primary screen (AID 1149); conditions: COS7 hTOR1A-WT lysate, 635 nm fluorescence, higher = more signal
Torsin-1A (Homo sapiens), sequence (O14656 whole entry, looked up): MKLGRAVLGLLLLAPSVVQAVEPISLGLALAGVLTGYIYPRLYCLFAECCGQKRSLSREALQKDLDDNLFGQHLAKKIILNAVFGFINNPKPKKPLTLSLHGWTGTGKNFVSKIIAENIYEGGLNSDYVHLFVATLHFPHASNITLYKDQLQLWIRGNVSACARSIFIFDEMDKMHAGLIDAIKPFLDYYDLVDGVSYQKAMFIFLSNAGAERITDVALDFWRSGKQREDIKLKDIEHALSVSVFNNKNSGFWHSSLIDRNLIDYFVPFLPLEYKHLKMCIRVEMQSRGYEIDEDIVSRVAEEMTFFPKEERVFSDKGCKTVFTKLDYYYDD

[8] = biological target: Torsin-1A (Homo sapiens) (UniProt O14656); test: torsin A mutant lysate binding on microarrays – cell lysate, small-molecule microarray, COS7 lysate, 635/667 nm fluorescence, primary screen (AID 1150); conditions: COS7 hTOR1A mutant lysate, 635 nm fluorescence, higher = more signal;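 further: score pools 667 nm emission and signal to noise measuring lysate protein binding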
[9] = system: Sonic hedgehog protein (Shh); test: Sonic hedgehog microarray binding compounds – biochemical, small-molecule microarray, 635/667 nm fluorescence, primary screen (AID 1151); conditions: 635 nm fluorescence, higher = more signal;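 further: Shh protein binding to compounds spotted on small-molecule microarray slides; score combines spot fluorescence intensity with signal-to-noise across triplicate slides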
[10] = optical density shifts of acrAB sulA E. coli – strain DRC41, OD650, 48 h, E. coli filamentation inducer project, primary screen (AID 1152); conditions: higher = more signal, called active from +8 up or from −8 down;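 further: E. coli MC1000 strain DRC41 lacking acrAB efflux pump and sulA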
[11] = probe aLefty1 binding on compound microarray – biochemical, small-molecule microarray, 635/667 nm fluorescence, primary screen (AID 1153); conditions: higher = more signal;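 further: score merges spot fluorescence with signal-to-noise ratio from the scanned slide images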
[12] = plasmodial surface anion channel blockers, osmotic lysis – cell-based, P. falciparum Indochina, OD700, 1 h, primary screen (AID 1154); conditions: P. falciparum Indochina infected RBC osmotic lysis, higher = more signal, called active from +8 up or from −8 down
[13] = plasmodial surface anion channel blockers, osmotic lysis – cell-based, P. falciparum Indochina, OD700, 2 h, primary screen (AID 1155);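 further: lysis reports solute entry through the parasite surface anion channel PSAC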; conditions: P. falciparum Indochina infected erythrocytes, higher = more signal, called active from +8 up or from −8 down
[14] = changes in parasitized red cell lysis, either direction – P. falciparum Indochina, OD700, 3 h, PSAC antagonist project, primary screen (AID 1156); conditions: P. falciparum-infected erythrocytes, osmotic lysis, higher = more signal, called active from +8 up or from −8 down
[15] = plasmodial surface anion channel blockers, osmotic lysis – cell-based, P. falciparum Indochina, OD700, 18 h, primary screen (AID 1157); conditions: P. falciparum Indochina infected erythrocytes, osmotic lysis OD700, 18 h; higher = more signal, called active from +8 up or from −8 down
[16] = S6 kinase pathway phospho-S6 level changes – cell-based, A549, cytoblot, luminescence, serum-stimulated, primary screen (AID 1158); conditions: 5 h, higher = more signal;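 further: serum-stimulated A549 lung adenocarcinoma cells; signal is phosphorylated S6 detected by cytoblot immunostaining with HRP secondary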
[17] = biological target: NADPH oxidase 2 (Homo sapiens) (UniProt P04839); test: compounds shifting NOX2 Amplex Red fluorescence – cell-based, HEK293-NOX2, PMA-stimulated, NOX inhibitor project, primary screen (AID 1159); conditions: 45 min, higher = more signal, called active from +8 up or from −8 down; further: test concentration not given here
NADPH oxidase 2 (Homo sapiens), sequence (P04839 whole entry, looked up): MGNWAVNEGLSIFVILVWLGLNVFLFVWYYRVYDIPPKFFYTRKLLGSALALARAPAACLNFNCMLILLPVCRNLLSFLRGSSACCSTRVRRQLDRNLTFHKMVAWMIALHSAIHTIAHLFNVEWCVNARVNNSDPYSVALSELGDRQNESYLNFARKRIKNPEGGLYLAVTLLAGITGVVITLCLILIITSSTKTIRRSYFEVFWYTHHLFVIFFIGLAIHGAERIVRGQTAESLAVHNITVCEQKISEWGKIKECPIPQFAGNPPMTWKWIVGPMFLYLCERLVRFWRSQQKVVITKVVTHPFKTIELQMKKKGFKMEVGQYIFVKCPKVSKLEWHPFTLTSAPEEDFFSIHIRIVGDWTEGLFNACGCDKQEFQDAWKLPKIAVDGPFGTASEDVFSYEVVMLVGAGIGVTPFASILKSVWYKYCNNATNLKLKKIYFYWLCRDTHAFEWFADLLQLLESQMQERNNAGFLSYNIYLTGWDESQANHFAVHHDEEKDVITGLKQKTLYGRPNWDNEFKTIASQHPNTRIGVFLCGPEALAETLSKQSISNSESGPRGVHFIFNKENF

[18] = biological target: NADPH oxidase 4 (Homo sapiens) (UniProt Q9NPH5); test: compounds shifting NOX4 Amplex Red fluorescence – cell-based, HEK293-NOX4, tetracycline-induced, NOX inhibitor project, primary screen (AID 1160); conditions: HEK293-NOX4, Amplex Red H2O2 fluorescence, 45 min; higher = more signal, called active from +8 up or from −8 down
NADPH oxidase 4 (Homo sapiens), sequence (Q9NPH5 whole entry, looked up): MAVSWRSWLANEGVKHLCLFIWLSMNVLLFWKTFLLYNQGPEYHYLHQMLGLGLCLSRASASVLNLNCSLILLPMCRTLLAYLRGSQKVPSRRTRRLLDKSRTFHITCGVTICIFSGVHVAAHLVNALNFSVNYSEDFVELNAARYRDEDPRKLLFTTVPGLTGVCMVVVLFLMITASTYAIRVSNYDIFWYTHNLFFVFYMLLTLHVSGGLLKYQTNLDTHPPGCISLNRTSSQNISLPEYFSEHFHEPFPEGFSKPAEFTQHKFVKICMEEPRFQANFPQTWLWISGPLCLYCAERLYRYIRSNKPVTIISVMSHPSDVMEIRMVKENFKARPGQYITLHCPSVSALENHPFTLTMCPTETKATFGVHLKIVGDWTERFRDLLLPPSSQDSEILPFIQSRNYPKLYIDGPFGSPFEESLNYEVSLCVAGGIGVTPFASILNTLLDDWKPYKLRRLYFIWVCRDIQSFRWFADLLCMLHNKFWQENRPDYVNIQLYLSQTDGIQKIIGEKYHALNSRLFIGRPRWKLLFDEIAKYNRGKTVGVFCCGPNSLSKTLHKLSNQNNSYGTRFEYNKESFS

[19] = biological target: NADPH oxidase 5 (Homo sapiens) (UniProt Q96PH1); test: compounds shifting NOX5 Amplex Red fluorescence – cell-based, HEK293-NOX5, NOX inhibitor project, primary screen (AID 1161); conditions: HEK293-NOX5, ionomycin, 45 min, higher = more signal
NADPH oxidase 5 (Homo sapiens), sequence (Q96PH1 whole entry, looked up): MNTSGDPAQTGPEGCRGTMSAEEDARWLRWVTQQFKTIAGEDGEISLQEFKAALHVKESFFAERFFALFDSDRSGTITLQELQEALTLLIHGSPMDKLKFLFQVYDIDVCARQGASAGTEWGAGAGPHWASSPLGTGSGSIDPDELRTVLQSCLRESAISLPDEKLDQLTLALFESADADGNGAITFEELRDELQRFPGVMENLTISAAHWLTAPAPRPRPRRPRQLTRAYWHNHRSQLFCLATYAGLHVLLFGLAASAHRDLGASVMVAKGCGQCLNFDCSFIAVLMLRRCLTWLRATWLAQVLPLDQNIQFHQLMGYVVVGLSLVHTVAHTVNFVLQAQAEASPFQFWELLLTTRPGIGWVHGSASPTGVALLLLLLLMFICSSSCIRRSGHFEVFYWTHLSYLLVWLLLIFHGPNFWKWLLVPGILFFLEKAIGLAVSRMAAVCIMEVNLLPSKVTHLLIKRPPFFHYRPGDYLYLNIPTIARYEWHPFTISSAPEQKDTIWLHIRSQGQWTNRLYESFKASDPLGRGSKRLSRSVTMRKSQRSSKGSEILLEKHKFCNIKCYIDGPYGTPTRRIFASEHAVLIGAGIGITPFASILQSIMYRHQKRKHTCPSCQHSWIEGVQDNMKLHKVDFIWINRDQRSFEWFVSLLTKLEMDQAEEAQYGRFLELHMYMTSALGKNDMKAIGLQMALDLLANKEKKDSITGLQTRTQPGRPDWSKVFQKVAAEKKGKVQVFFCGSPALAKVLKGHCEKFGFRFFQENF

[20] = compound effects on lung adenocarcinoma cell viability – A549, calcein-AM fluorescence, 48 h, basal, profiling panel (AID 1162); conditions: higher = more signal; further: test concentration not given here

Cc1ccc(S[C@]2(C(=O)NCC(C)C)CC(=O)N(C(C)C)[C@@H]2c2ccc(CO)cc2)cc1
composite z-score [1]: 0.114
z-score [2]: -4.95 (inactive)
z-score [3]: 0.182 (inactive)
z-score [4]: -0.838 (inactive)
composite z-score [5]: -1.13
composite z-score [6]: 0.0464
composite z-score [7]: 0.234
composite z-score [8]: 0.0167
composite z-score [9]: -0.305
z-score [10]: 2.67 (inactive)
composite z-score [11]: -0.191
z-score [12]: 1.73 (inactive)
z-score [13]: -0.147 (inactive)
z-score [14]: -0.651 (inactive)
z-score [15]: -1.54 (inactive)
z-score [16]: 3.27
z-score [17]: 0.827 (inactive)
z-score [18]: -0.881 (inactive)
z-score [19]: 0.137
z-score [20]: -0.0169

COc1ccc(/C=C/C(=O)c2cccc(OCC(=O)OC(C)(C)C)c2)cc1
composite z-score [1]: -0.132
z-score [2]: -0.385 (inactive)
z-score [3]: 0.622 (inactive)
z-score [4]: -0.588 (inactive)
composite z-score [5]: -0.152
composite z-score [6]: -0.363
composite z-score [7]: 0.349
composite z-score [8]: 0.179
composite z-score [9]: -0.139
z-score [10]: 1.42 (inactive)
composite z-score [11]: -0.113
z-score [12]: 30.9 (active)
z-score [13]: 25.8 (active)
z-score [14]: 0.746 (inactive)
z-score [15]: 1.41 (inactive)
z-score [16]: 0.112
z-score [17]: -1.32 (inactive)
z-score [18]: 0.197 (inactive)
z-score [19]: -3.7
z-score [20]: 0.764

C=CCNC(=O)[C@H]1[C@@H]2C(=O)O[C@@H](c3ccccc3)[C@@H](c3ccccc3)N2[C@@H](c2ccc(OCCO)cc2)[C@]12C(=O)Nc1ccc(C#CCCO)cc12
composite z-score [1]: -0.09
z-score [2]: -2.34 (inactive)
z-score [3]: 0.0384 (inactive)
z-score [4]: 0.8 (inactive)
composite z-score [5]: -0.0494
composite z-score [6]: -0.0639
composite z-score [7]: 0.234
composite z-score [8]: 0.21
composite z-score [9]: 1.06
z-score [10]: 2.32 (inactive)
composite z-score [11]: 0.0793
z-score [12]: 4.5 (inactive)
z-score [13]: -0.407 (inactive)
z-score [14]: -0.144 (inactive)
z-score [15]: -2.03 (inactive)
z-score [16]: 2.16
z-score [17]: 2.4 (inactive)
z-score [18]: 1.18 (inactive)
z-score [19]: 0.572
z-score [20]: 0.109

C=C(/C(=C/C[C@H](OC(C)=O)c1cccc(OCCO)c1)c1cc(C(=O)OC)ccc1OC)C(C)C
composite z-score [1]: -0.0431
z-score [2]: -0.802 (inactive)
z-score [3]: 11.7 (active)
z-score [4]: -1.02 (inactive)
composite z-score [5]: -0.948
composite z-score [6]: -0.128
composite z-score [7]: -0.0282
composite z-score [8]: -0.193
composite z-score [9]: 0.237
z-score [10]: 1.81 (inactive)
composite z-score [11]: -0.191
z-score [12]: 6.36 (inactive)
z-score [13]: 1.29 (inactive)
z-score [14]: 2.46 (inactive)
z-score [15]: 0.576 (inactive)
z-score [16]: -0.228
z-score [17]: 2.19 (inactive)
z-score [18]: 1.84 (inactive)
z-score [19]: -1.06
z-score [20]: 1.75

C=C(COC)/C(=C/C[C@H](OC(C)=O)c1ccc(CO)o1)c1cnc2ccccc2c1
composite z-score [1]: 0.251
z-score [2]: -0.461 (inactive)
z-score [3]: 0.844 (inactive)
z-score [4]: -1.08 (inactive)
composite z-score [5]: 1.45
composite z-score [6]: 0.0173
composite z-score [7]: 1.21
composite z-score [8]: 1.42
composite z-score [9]: 2.15
z-score [10]: 1.23 (inactive)
composite z-score [11]: -0.145
z-score [12]: 3.78 (inactive)
z-score [13]: -1.35 (inactive)
z-score [14]: -0.148 (inactive)
z-score [15]: -2.05 (inactive)
z-score [16]: -0.198
z-score [17]: 2.33 (inactive)
z-score [18]: 0.615 (inactive)
z-score [19]: 0.915
z-score [20]: 0.283

NC(=O)NCC#Cc1ccc2c(c1)[C@]1(C(=O)N2)[C@H](c2ccc(OCCO)cc2)N2[C@H](c3ccccc3)[C@H](c3ccccc3)OC(=O)[C@H]2[C@@H]1C(=O)Nc1nc2ccccc2s1
composite z-score [1]: 0.151
z-score [2]: -0.0246 (inactive)
z-score [3]: -0.0246 (inactive)
z-score [4]: 0.625 (inactive)
composite z-score [5]: 0.453
composite z-score [6]: 0.0253
composite z-score [7]: -0.033
composite z-score [8]: 0.254
composite z-score [9]: 0.0186
z-score [10]: 2 (inactive)
composite z-score [11]: 0.122
z-score [12]: 2.5 (inactive)
z-score [13]: 2.06 (inactive)
z-score [14]: 1.53 (inactive)
z-score [15]: 1.33 (inactive)
z-score [16]: -0.199
z-score [17]: 1.43 (inactive)
z-score [18]: 0.57 (inactive)
z-score [19]: 1.16
z-score [20]: 0.0942

CC(C)C[C@@H]1NC(=O)[C@@H]2C[C@H](C(=O)NCCCCCNC(=O)CS)[C@H](c3cccc(OCCO)c3)N2C1=O
composite z-score [1]: 0.257
z-score [2]: -1.59 (inactive)
z-score [3]: 0.147 (inactive)
z-score [4]: -1.09 (inactive)
composite z-score [5]: 0.811
composite z-score [6]: 0.0207
composite z-score [7]: 1.31
composite z-score [8]: 0.824
composite z-score [9]: 2.03
z-score [10]: 1.8 (inactive)
composite z-score [11]: 0.348
z-score [12]: 3.21 (inactive)
z-score [13]: -0.422 (inactive)
z-score [14]: -1.74 (inactive)
z-score [15]: -1.93 (inactive)
z-score [16]: 0.955
z-score [17]: 2.24 (inactive)
z-score [18]: 0.84 (inactive)
z-score [19]: 0.00283
z-score [20]: 0.221

Cc1ccc(S[C@]2(C(=O)NCCN3CCOCC3)CC(=O)N(Cc3cc(C(F)(F)F)cc(C(F)(F)F)c3)[C@@H]2c2ccc(CO)cc2)cc1
composite z-score [1]: 0.322
z-score [2]: -2.39 (inactive)
z-score [3]: -0.464 (inactive)
z-score [4]: -1.7 (inactive)
composite z-score [5]: -0.721
composite z-score [6]: -0.0371
composite z-score [7]: -0.847
composite z-score [8]: -0.521
composite z-score [9]: -0.105
z-score [10]: 2.85 (inactive)
composite z-score [11]: -0.0576
z-score [12]: 1.69 (inactive)
z-score [13]: -0.152 (inactive)
z-score [14]: -0.468 (inactive)
z-score [15]: -1.39 (inactive)
z-score [16]: 2.65
z-score [17]: 0.538 (inactive)
z-score [18]: 0.706 (inactive)
z-score [19]: 0.754
z-score [20]: 0.422

C=CC[C@]1(C(=O)N(C)C)N=C(c2ccc(OCCCO)cc2)O[C@H]1c1ccccc1CN=[N+]=[N-]
composite z-score [1]: 0.508
z-score [2]: -1.79 (inactive)
z-score [3]: 2.8 (inactive)
z-score [4]: -1.16 (inactive)
composite z-score [5]: 1.39
composite z-score [6]: 0.0388
composite z-score [7]: 0.581
composite z-score [8]: 1.1
composite z-score [9]: 0.0463
z-score [10]: 1.19 (inactive)
composite z-score [11]: -0.237
z-score [12]: 11.8 (active)
z-score [13]: 1.47 (inactive)
z-score [14]: 2.63 (inactive)
z-score [15]: 0.817 (inactive)
z-score [16]: 0.434
z-score [17]: 1.23 (inactive)
z-score [18]: 0.653 (inactive)
z-score [19]: -1.25
z-score [20]: 0.937
